Data published in PubChem BioAssay (Tox21).
Records with an inconclusive call do not appear. The source made the active and inactive calls. The call rests on the fitted dose curve; in most records, active means well fitted inhibition curve with a large enough effect in the repeat runs; inconclusive means weak or mixed curves; inactive means no such curve, though single readings can be large or run the other way.

What follows are compounds tested against Cytochrome P450 3A4 (Homo sapiens) (UniProt P08684) (assay: Cytochrome P450 Family 3 Subfamily A Member 4 (CYP3A4) small molecule antagonists: luciferase reporter qHTS assay (AID 1671201; further: nearly all actives have a fitted effect of over 50% in size)). Settings: P450-Glo CYP3A4 enzyme, luciferin luminescence, 1 h; series mostly up to 115 µM; activity change, negative = inhibition: at the top concentration.
Chain of Cytochrome P450 3A4 (Homo sapiens) (P08684 whole entry, looked up): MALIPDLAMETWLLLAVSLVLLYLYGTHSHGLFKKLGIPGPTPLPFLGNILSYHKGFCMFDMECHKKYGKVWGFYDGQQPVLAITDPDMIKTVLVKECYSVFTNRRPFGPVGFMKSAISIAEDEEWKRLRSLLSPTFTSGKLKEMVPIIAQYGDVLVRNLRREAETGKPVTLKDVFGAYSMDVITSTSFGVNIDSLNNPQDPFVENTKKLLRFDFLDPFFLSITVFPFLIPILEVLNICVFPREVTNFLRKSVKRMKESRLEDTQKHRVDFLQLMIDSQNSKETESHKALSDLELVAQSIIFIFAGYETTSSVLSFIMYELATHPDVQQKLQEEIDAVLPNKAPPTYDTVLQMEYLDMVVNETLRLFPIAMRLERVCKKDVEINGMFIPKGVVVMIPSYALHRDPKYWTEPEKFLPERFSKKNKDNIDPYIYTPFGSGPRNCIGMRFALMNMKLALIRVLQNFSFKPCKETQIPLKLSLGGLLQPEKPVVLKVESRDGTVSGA
In short: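 Recombinant human CYP3A4 converts a proluciferin substrate to luciferin over 1 h at room temperature after NADPH regeneration solution is added (compound preincubated 10 min); detection reagent stops reaction, luminescence read 20 min later as relative units.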
On the % scale 0 is the no-effect control and ±100 the full control effect; potency means the concentration at half of the fitted maximal effect.

| Compound | activity change, negative = inhibition | Potency |
| --- | --- | --- |
| CCN1CCC2(CC1)COc1cc3c(cc12)N(C(=O)c1ccc(-c2ccc(-c4nnc(C)o4)cc2C)cc1)CC3 | 232% (inactive) |  |
| CCOC(=O)Cc1ccccc1 | 8.92% (inactive) |  |
| Oc1cc(Cl)cc(Cl)c1 | -18.2% (inactive) |  |
| COC(=O)C(C)N(C(=O)c1ccco1)c1c(C)cccc1C (centres undefined) | 156% (inactive) |  |
| N#Cc1c2ccccc2cc2ccccc12 | 5.56% (inactive) |  |
| N#CCCl |  | 66 µM (active) |
| COP(=S)(OC)Oc1nc(Cl)c(Cl)cc1Cl |  | 11.2 µM (active) |
| CC(O)C(=O)[O][Hg][c]1ccccc1 (centres undefined) |  | 6.33 µM (active) |
| CNC(C)(C)Cc1ccccc1 | -11.4% [at 52.9 µM] (inactive) |  |
| Nc1nc(N)c(N)c(N)n1 | -20.2% (inactive) |  |
| CCC[CH2][Sn]([CH2]CCC)([CH2]CCC)[CH2]CCC | 2.65% (inactive) |  |
| COC(=O)c1ccccc1S(=O)(=O)NC(=O)Nc1nc(C)nc(OC)n1 | -3.71% (inactive) |  |
| CC1CCCC1 |  | 27.8 µM (active) |
| [O-][Cl+3]([O-])([O-])O | 0.112% (inactive) |  |
